Screening data as filed in PubChem.
DT40 TDP1 CPT: growth inhibition of DT40 Tdp1-/-;hTDP1 cells with camptothecin (screen for TDP1 inhibitors). chicken DT40 Tdp1-/-;hTDP1 cells + 20 nM CPT, ATP luminescence, 48 h. Potency, µM (top dose mostly 46.2 µM), for inactives: at the top dose activity change, negative = growth inhibition, usual class: inhibitors. 420,000 compounds, 12% hits; note: nearly all actives have a fitted effect of over 55% in size
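Cell growth measured by CellTiter-Glo luminescence after a minimum 48 h, 37 C compound exposure with 20 nM CPT in Tdp1-knockout DT40 cells stably expressing hTDP1, seeded 400/well; qHTS titration format.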
RORg inh: blocks mouse ROR gamma transcriptional activity; P51450; Drosophila S2 Gal4-RORgamma UAS-luciferase reporter, 20 h; Potency, µM (doses to about 53.6 µM), for inactives: top-dose activity change, negative = inhibition, usual class: inhibitors; 310,000 compounds, 5.4% hits; AID 2551; note: nearly all actives have a fitted effect of over 60% in size
Target sequence (P51450 whole entry, looked up, the tested form may be a part): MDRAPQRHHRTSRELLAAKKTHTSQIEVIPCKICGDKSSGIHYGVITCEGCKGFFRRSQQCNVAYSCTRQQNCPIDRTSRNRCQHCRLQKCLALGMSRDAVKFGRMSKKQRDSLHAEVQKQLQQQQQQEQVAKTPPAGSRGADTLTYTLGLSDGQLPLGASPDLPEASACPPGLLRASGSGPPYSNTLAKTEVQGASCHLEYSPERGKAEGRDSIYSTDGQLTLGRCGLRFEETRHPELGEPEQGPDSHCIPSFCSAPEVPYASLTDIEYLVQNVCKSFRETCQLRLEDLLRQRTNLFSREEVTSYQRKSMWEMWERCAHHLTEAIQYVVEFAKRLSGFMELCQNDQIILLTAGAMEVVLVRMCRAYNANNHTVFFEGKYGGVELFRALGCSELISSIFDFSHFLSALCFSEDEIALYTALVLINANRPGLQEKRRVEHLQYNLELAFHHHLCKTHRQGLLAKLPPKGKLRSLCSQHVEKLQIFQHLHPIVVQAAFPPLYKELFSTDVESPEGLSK
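Luciferase reporter read in Schneider cells carrying Gal4-RORγ (mouse) and UAS-Photinus luciferase; cells given compound 1 h before 700 uM copper sulfate induction, then incubated 20 h at ambient temperature.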
Gal4-VP16 FLuc: inhibits Gal4-VP16 luciferase reporter, ROR gamma counter-screen; Drosophila S2 Gal4-VP16 UAS-luciferase, luminescence, 20 h; Potency, µM (doses to about 53.6 µM), for the others: at the highest dose activity, negative = inhibition, usual class: inhibitors; 310,000 compounds, 3.5% hits; AID 2546;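 note: Gal4-VP16 expression switched on by copper sulfate through the metallothionein promoter; nearly all actives have a fitted effect of over 50% in size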
TDP1 cell noCPT: qHTS for Inhibitors of human tyrosyl-DNA phosphodiesterase 1 (TDP1): qHTS in cells in absence of CPT; DT40 Tdp1-/- hTDP1 cells, no CPT, ATP luminescence, 48 h; Potency, µM (titrated, usually from 46.2 µM), without a hit: at the top dose activity change, negative = growth inhibition, actives largely listed as inhibitors; 420,000 compounds, 15% hits; note: nearly all actives have a fitted effect of over 55% in size
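Growth of hTDP1-complemented DT40 Tdp1-knockout cells is measured by ATP luminescence after at least 48 hr compound exposure at 37 °C, with DMSO substituting for the 20 nM CPT used in the parallel screen.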
TDP1 block: blocks human tyrosyl-DNA phosphodiesterase 1; Potency, µM (titrated, usually from 130 µM), for inactives: at the top dose activity change, negative = inhibition, usual class: inhibitors; recombinant TDP1, AlphaScreen DNA substrate cleavage; 350,000 compounds, 0.28% hits; note: nearly all actives have a fitted effect of over 40% in size
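Recombinant E. coli-expressed Tdp1 (1 nM) preincubated with compound 15 min at RT, then 5'-biotin/3'-phosphotyrosine-FITC DNA substrate (15 nM) added for 5 min. AlphaScreen beads (10 ug/ml) added, 10 min RT; tyrosine-FITC cleavage read as signal loss.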
Numbers without * were called inactive; ? = inconclusive; · = no result given; [ ] = another dose, or the depositor's remark. Rows were chosen to be rich in hits. Some 19% of all compounds tested hit in one or more screens of this group. Calls come from the whole dose curve; as a rule, active = well fitted curve in the direction sought with a large enough effect; inconclusive = small, poorly fitted or top-dose-only effect, or another doubt; inactive = no such curve, though single readings can be large; an effect the other way counts as inactive or inconclusive. % is set by controls: 0 for no effect and ±100 for the full control effect; potency is the fitted concentration of half-maximal effect.

SMILES	DT40 TDP1 CPT	RORg inh	Gal4-VP16 FLuc	TDP1 cell noCPT	TDP1 block
O=C(NCCCN1CCCCC1)c1sc2ncccc2c1-n1cccc1	-18.8%	·	·	-12.9%	0.6%
COc1cccc(-c2ccc(SCC(=O)NC3CCCC3)nn2)c1	-10.5%	1.6%	9.1%	-8.7%	4.0%
COc1ccc(-c2c(-c3ccc(S(C)(=O)=O)cc3)sc3ccc(OC)cc23)cc1	?	·	·	13µM*	-0.3%
CC(C)(C)NC(=O)C(c1ccncc1)N(Cc1cccs1)C(=O)Cn1nnc(-c2cccs2)n1 (stereo not given)	-18.9%	42.7%	9.8%	1.9%	-3.1%
COc1cc2cc(CN(CCN3CCOCC3)C(=O)Nc3ccc(F)cc3)c(=O)[nH]c2cc1OC	-6.3%	-6.3%	-11.5%	-13.0%	-3.0%
COC(=O)NC(c1ccco1)[C@@]1(C(=O)OC)CCCC1=O (stereo not given in full)	·	-1.6%[10 µM]	-4.2%[10 µM]	·	3.7%[21 µM]
Cc1ccc(NC(=O)c2ccc(NC(=O)c3ccccc3)cc2)cc1C	13µM*	15.2%	25.7%	?	3.8%
COc1ccc(N2CCN(c3ncnc4onc(C)c34)CC2)cc1	20.6µM*	·	·	16.4µM*	-4.2%
Cc1cccn2c(=O)c3cc(C(=O)N4COCC4(C)C)n(Cc4ccccc4)c3nc12	-5.9%	·	·	-13.4%	·
CCCc1cc(=O)[nH]c(SC/C=C/c2ccccc2)n1	-28.8%	·	·	-19.9%	·
Cc1noc(/C=C/c2ccco2)c1S(=O)(=O)N1CCC(C(=O)NC(C)c2ccccc2)CC1 (stereo not given)	-26.8%	-20.7%	3.0%	?	0.0%
COCCNS(=O)(=O)c1cc(OC)c(C)cc1C	-5.5%	12.8%	-6.2%	-1.1%	3.7%
COc1ccc(CSCC(=O)Nc2ccc(S(=O)(=O)N3CCCCCC3)cc2)cc1	?	?	-20.2%	?	1.8%
Cc1ccccc1CCNC(=O)CCn1nc(C)c2c(C)n(-c3ccccc3)nc2c1=O	?	-1.4%	-6.2%	-2.0%	0.2%
Cc1ccc(C)c(S(=O)(=O)N2CCCCC2CCNC(=O)C(=O)NCc2ccccc2)c1 (stereo not given)	23.1µM*	·	·	18.4µM*	5.7%
COc1ccc(N(C)C(=O)c2cc3c(s2)-c2ccccc2OC3)cc1	?	·	·	?	2.0%
CCc1ccccc1NC(=O)c1ccc2c(c1)nnn2C1CCCC1	25.9µM*	·	·	?	-2.6%
Cc1nonc1CN(C)C(=O)CC1C(=O)NCCN1Cc1cccc(C(F)(F)F)c1 (stereo not given)	-11.6%	47.3%	14.8%	-12.4%	-3.6%
Cc1cc(N2CCCCC2)nc2ccc(NC(=O)c3cccc(Cl)c3)cc12	23.1µM*	·	·	20.6µM*	8.3%
C=CCOc1ccc(C(=O)/C=C2/C(=O)Nc3ccccc32)cc1	16.4µM*	?	-16.6%	13µM*	·
N#C/C(=C/c1cn(-c2ccccc2)nc1-c1cccc(S(=O)(=O)N2CCCC2)c1)C(=O)NCc1ccco1	13µM*	42.3%	3.6%	11.6µM*	4.3%
O=C(Oc1ccc(-c2cnc3ccccc3n2)cc1)c1ccc(Cl)c([N+](=O)[O-])c1	-22.3%	23.4%	2.0%[0.365 µM]	?	2.6%
O=c1oc2ccccc2cc1-c1cn2cc(Cc3ccc(Br)cc3)sc2n1	1.3µM*	·	·	0.581µM*	-2.1%
CCOc1cnn(-c2ccccc2)c(=O)c1Cl	?	17.4%	-5.3%	16.4µM*	·
CC(=O)Oc1ccc2c(c1)c(C(C)=O)c(C)n2C	-3.6%	32.2%[0.365 µM]	·	-0.7%	5.6%
SMILES	DT40 TDP1 CPT	RORg inh	Gal4-VP16 FLuc	TDP1 cell noCPT	TDP1 block
CN(Cc1ccccc1)Cc1nc2c(c(=O)n(C)c(=O)n2C)n1CCc1ccccc1	13µM*	·	·	18.4µM*	·
NC(=O)N/N=C/c1ccc([N+](=O)[O-])o1	16.4µM*	-21.9%[10 µM]	?	3.26µM*	0.0%
COc1ccc(CCN2C(=O)N(c3ccc(C)cc3)C(=O)C2CC(=O)Nc2ccc(OC)cc2)cc1 (stereo not given)	20.6µM*	·	·	?	6.4%
CCOc1ccccc1NC(=O)C1CCCN(S(=O)(=O)c2cccc3cccnc23)C1 (stereo not given)	?	-12.7%	-12.7%	?	2.2%
CCCCCCN1CCN(C2CN(CCCC)S(=O)(=O)C2)CC1 (stereo not given)	-4.0%	·	·	?	·
Cc1ccc(OCC(=O)N/N=C/c2ccncc2)cc1C	2.4%	18.7%	-5.6%	-13.0%	8.6%
COc1ccc(CCN2C(=O)N(c3cccc(C)c3)C(=O)C2CC(=O)Nc2ccccc2)cc1OC (stereo not given)	23.1µM*	·	·	?	3.8%
COc1ccc(-c2noc(CN(C)Cc3ccccc3)n2)cc1	-15.7%	16.3%	-3.0%	18.4µM*	·
Cc1ccc(OCC(=O)Nc2ccc(Cl)cc2)c([N+](=O)[O-])n1	-4.9%	·	·	1.4%	-2.2%[56.1 µM]
O=C(Cc1ccccc1)N/N=C/c1cc(Br)cc(Cl)c1O	3.66µM*	0.562µM*	1.26µM*	2.31µM*	11.0%
CN(C)Cc1c(C(=O)N/N=C/c2ccccc2OCc2c(F)cccc2Cl)nnn1-c1nonc1N	4.11µM*	?	-6.6%	5.17µM*	14.3%
CCOC1CCCc2oc(-c3ccsc3)c(-c3cnc(OC)nc3)c21 (stereo not given)	?	·	·	23.1µM*	·
COc1cc(CCN2C(=O)N[C@@H](CCc3ccccc3)C(C(C)=O)=C2C)cc(OC)c1OC	?	-14.3%	3.2%	23.1µM*	9.3%
O=C(C1CC(=O)N(c2ccc(F)c(Cl)c2)C1)N1CCOCC1 (stereo not given)	-3.3%	·	·	-0.4%	·
Cc1ccc(S(=O)(=O)N2CCN(C(=O)C3COc4ccccc4O3)CC2)cc1C (stereo not given)	-23.8%	60.5%	0.7%	-24.8%	-1.5%
CN(C)Cc1c(C(=O)N/N=C/c2cccc3ccccc23)nnn1-c1nonc1N	-7.7%	5.9%	-3.6%	2.9%	-4.0%
COc1cccc(CN(C)C(=O)Cc2ccc(OC)c(S(=O)(=O)N3CCOCC3)c2)c1	-18.8%	·	·	-29.8%	·
COc1ccc(-c2cc(C(F)F)nc(-n3nc(C)cc3C)n2)cc1	-17.2%	0.891µM*	1.41µM*	?	1.0%
CCOC(=O)c1c(CN(C)C)n(C)c2ccc(OC(C)=O)cc12	-6.1%	0.0%[10 µM]	1.2%	-2.1%	5.0%
COc1ccc(CCNC(=O)C(C(=O)c2ccccc2)n2cc(Cl)ccc2=O)cc1OC (stereo not given)	-12.1%	-10.6%	-7.3%	-20.8%	2.6%
CCOc1cc(/C=C2\C(=O)N(Cc3ccco3)C(C)=C2C(=O)OC)ccc1O	?	-43.8%	-6.8%	?	2.4%
COc1ccc(N2CCN(CCNC(=O)CCC(=O)NNc3nc4ccccc4c4nc(C)nn34)CC2)cc1	?	-22.5%	-5.4%	8.5%	1.4%
Cc1ccc(Cl)cc1NC(=O)Cn1c(=O)n(Cc2ccccc2)c(=O)c2oc3ccccc3c21	?	·	·	?	2.6%
